Tests used:
Assay in all cases: PBM binding z-score (relative to random genomic background probes); higher = stronger binding; sequences stand for … in GC…GCGATTGACAGCGTAGAATGAAGG
[1] = tested on: PPARg:RXRa DBDmut IVT, anti-RXR (DBD mutation: RXRa K156A/R161A, NR concentration 270 nM, RXRa partner concentration 90 nM)
In short: (§1)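 The probes on custom Agilent 4×180K protein-binding microarrays were double-stranded, with 34-nt variable regions bearing direct-repeat seeds, single-nucleotide variants, half-site ablations and random human genomic background sequences. Incubation lasted 1 h with ligand-free nuclear receptor dimers in PBS pH 7.4, 2% milk, 0.02% Triton X-100, 1 mM DTT, 0.2 mg/mL BSA and 0.4 mg/ml salmon testes DNA. Antibodies against each partner (one per run) detected bound dimers, and fluorescence scans were regression-normalized. Binding z-scores take the random background probes as reference.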

[2] = tested on: PPARg:RXRa IVT, anti-PPARg (NR concentration 270 nM, RXRa partner concentration 90 nM)
In short: as §1

[3] = tested on: PPARg DBDmut:RXRa IVT, anti-PPARg (DBD mutation: PPARg1 K132A/R137A, NR concentration 270 nM, RXRa partner concentration 90 nM)
In short: as §1

[4] = tested on: PPARg DBDmut IVT, anti-PPARg (DBD mutation: PPARg1 K132A/R137A, NR concentration 270 nM)
In short: as §1

[5] = tested on: PPARg homodimer (NR concentration 180 nM)
In short: as §1

[6] = tested on: PXR:RXRa (NR concentration 270 nM, RXRa partner concentration 90 nM)
In short: as §1

[7] = tested on: PXR homodimer (NR concentration 270 nM)
In short: as §1

[8] = tested on: RARa:RXR (NR concentration 270 nM, RXRa partner concentration 90 nM)
In short: as §1

[9] = tested on: RARa homodimer (NR concentration 270 nM)
In short: as §1

[10] = tested on: RARb:RXRa (NR concentration 270 nM, RXRa partner concentration 90 nM)
In short: as §1

[11] = tested on: RARb homodimer (NR concentration 270 nM)
In short: as §1

[12] = tested on: RARg:RXRa (NR concentration 270 nM, RXRa partner concentration 90 nM)
In short: as §1

[13] = tested on: RARg homodimer (NR concentration 270 nM)
In short: as §1

[14] = tested on: RXRa DBDmut IVT, anti-RXR (DBD mutation: RXRa K156A/R161A, NR concentration 90 nM)
In short: as §1

[15] = tested on: RXRa homodimer (NR concentration 180 nM)
In short: as §1

[16] = tested on: THRa:RXRa (NR concentration 90 nM, RXRa partner concentration 90 nM)
In short: as §1

[17] = tested on: THRa homodimer (NR concentration 90 nM)
In short: as §1

[18] = tested on: VDR homodimer (NR concentration 270 nM)
In short: as §1

Sequence | PBM binding z-score [1] | PBM binding z-score [2] | PBM binding z-score [3] | PBM binding z-score [4] | PBM binding z-score [5] | PBM binding z-score [6] | PBM binding z-score [7] | PBM binding z-score [8] | PBM binding z-score [9] | PBM binding z-score [10] | PBM binding z-score [11] | PBM binding z-score [12] | PBM binding z-score [13] | PBM binding z-score [14] | PBM binding z-score [15] | PBM binding z-score [16] | PBM binding z-score [17] | PBM binding z-score [18]
TATACAGGGTCAAAGGCCGGAGTACGAATGTCGA | 2.46 | 4.9 | 2.77 | 1.88 | 2.2 | 3.97 | 0.381 | 5.47 | 1.43 | 4.27 | 3.45 | 5.49 | 4.9 | 2.94 | 6.66 | 3.34 | 0.872 | 3.02
TCTAGTTGGTCACGGACGTCACACACGACGGGTA | 2.14 | 1.94 | 1.1 | 1.25 | 0.55 | 0.245 | 0.184 | 0.485 | 0.469 | 1.57 | 1.04 | 1.2 | 1.55 | 0.677 | 0.866 | 0.233 | -0.0119 | 0.188
AGTCATAGTTCATCTAGGTAACGTAAGATATGCT | 0.73 | 2.74 | 1.12 | 0.57 | 1.23 | 2.03 | 1.24 | 1.78 | 0.89 | 3.26 | 2.23 | 3.01 | 3.33 | 2.6 | 2.02 | 2.21 | 0.0435 | 2.02
TCTTGTAGATCAACAGCAGGTTAAGAAAGATCGA | 1.66 | 0.684 | -0.0164 | 0.918 | -0.793 | 0.178 | -0.2 | 0.544 | 0.0361 | 0.0725 | 0.0548 | 0.165 | -0.0185 | 0.681 | 0.512 | 0.308 | -0.504 | -0.471
CCGACTGGGGCCGAAAGGTTACCATACCATCCGG | -0.423 | 0.138 | -1.16 | -1.62 | 0.848 | 1.29 | -0.286 | 1.78 | -0.324 | 2.01 | 2.41 | 2.18 | 1.28 | -0.679 | 2.15 | 1.14 | -0.247 | -0.349
CGTCCACGGTCAGAGAGGTCAGTGAATGCCGAGT | 0.449 | 1.17 | -1.02 | -1.36 | 2.07 | 3.13 | 2.89 | 2.83 | 0.503 | 3.95 | 4.32 | 3.6 | 4.74 | 0.914 | 2.75 | 2.54 | 0.458 | 2.11
TCGAGTAGGATAGGGGCATTCAGAATGGCGTCGA | 0.794 | -0.24 | -0.499 | -1.34 | 0.0464 | -0.136 | -0.0675 | -0.134 | -0.862 | 0.225 | 0.241 | -0.218 | -0.225 | 0.0984 | 0.155 | 0.209 | -0.171 | 0.237
CGAACTAGGTCATCAAGGACAGTGAATACATTGA | 8.23 | 8.64 | 1.85 | 1.55 | 1.45 | 2 | 1.45 | 2.13 | 0.127 | 3.88 | 3.18 | 3.95 | 4.85 | 1.92 | 2.67 | 3.87 | 2.11 | 1.83
CCTAATGGGCCACGAAAGGTCATTGATTCAGTGA | 3.95 | 4.1 | 0.487 | 0.297 | 2.38 | 5.44 | 1.32 | 5.08 | 0.945 | 4.16 | 4.85 | 4.78 | 4.65 | 1.17 | 4.84 | 3.95 | 0.853 | 2.52
CCAGAAAGGTGAGAAGGTAACTCAGCCTCGATTA | 2.89 | 1.98 | -0.302 | -0.361 | 1.15 | 0.319 | -0.419 | 1.28 | 0.133 | 2.67 | 1.43 | 2.36 | 1.91 | 0.256 | 1.53 | 0.725 | 0.0189 | -0.238
ATCGAAATGTCGACGAGGTGAGTATACACCGTTT | -0.343 | 0.676 | 0.668 | 0.692 | -0.253 | -0.067 | 0.0399 | 0.312 | -0.025 | 0.403 | 0.224 | 0.712 | 0.657 | -0.0108 | 0.492 | 1.43 | 0.345 | -0.13
TCTTGTAGATCAAAGGGTAAGAAAGCCGAAGCCT | 1.69 | 1.86 | -0.0494 | -0.151 | -0.138 | 0.0425 | -0.478 | 0.483 | -0.0812 | 0.507 | -0.068 | 0.11 | -0.178 | 0.629 | 0.585 | -0.022 | -0.878 | -0.525
ATCTCTAGGTAAAAGTACAGTGAATCCCGAGGAT | 1.64 | 1.67 | 1.14 | 1.43 | 0.118 | -0.149 | 0.313 | -0.057 | 1.08 | 0.298 | -0.337 | 0.567 | 0.702 | -0.00884 | 0.199 | 0.284 | 0.0784 | 0.123
GCGACTGGGGCATCAGCAGGCTACCATAACTTAA | 4.01 | 2.87 | -0.343 | -1.56 | -0.243 | -0.692 | -0.801 | -0.592 | -1.13 | 0.346 | 0.21 | -0.0453 | 0.15 | -0.185 | -0.168 | -0.0992 | 0.158 | -0.693
